Assay outcomes deposited in PubChem BioAssay by Broad Institute.
STK33 kin inh = blocks human STK33 kinase activity. inhibition, % at 12.5 µM. 27,000 compounds, 0.44% hits. ADP-Glo luminescence, MBP substrate. AID 2322; in the data active = inhibition above about 20%
Target sequence (Q9BYT3 whole entry, looked up): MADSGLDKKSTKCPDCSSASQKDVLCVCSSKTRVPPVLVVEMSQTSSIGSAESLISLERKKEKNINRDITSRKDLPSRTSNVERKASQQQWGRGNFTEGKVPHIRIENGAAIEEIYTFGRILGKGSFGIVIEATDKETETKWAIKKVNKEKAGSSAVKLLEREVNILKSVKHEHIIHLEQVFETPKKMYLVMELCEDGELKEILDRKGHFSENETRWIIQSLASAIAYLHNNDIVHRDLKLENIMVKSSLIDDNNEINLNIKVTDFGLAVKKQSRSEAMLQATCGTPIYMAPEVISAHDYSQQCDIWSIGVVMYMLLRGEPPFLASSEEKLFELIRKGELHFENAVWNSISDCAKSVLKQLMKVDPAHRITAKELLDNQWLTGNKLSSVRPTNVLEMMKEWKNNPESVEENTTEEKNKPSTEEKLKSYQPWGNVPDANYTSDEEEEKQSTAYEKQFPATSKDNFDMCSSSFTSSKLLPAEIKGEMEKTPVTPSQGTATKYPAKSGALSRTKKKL
ID4 SMM = binds human ID4 protein on microarray | P47928 | small molecule microarray, Flag-ID4 binding, fluorescence F/B | calls only | 31,000 compounds, 1.2% hits; call rule not given here;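 also: a binder raises fluorescence above local background on the spot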
Target sequence (P47928 whole entry, looked up): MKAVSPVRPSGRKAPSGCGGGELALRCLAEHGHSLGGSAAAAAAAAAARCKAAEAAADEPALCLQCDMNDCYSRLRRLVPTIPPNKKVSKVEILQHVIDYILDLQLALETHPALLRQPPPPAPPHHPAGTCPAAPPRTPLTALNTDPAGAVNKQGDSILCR
mut p53 react = mutant p53 pathway reactivation | SW480 PUMA-promoter luciferase | activation, % at 9.98 µM | 28,000 compounds, 1.5% hits; in the data active = activation above about 52%
Each line names hits and unclear results; the compound was inactive in the other large screens. This is a sample that favours compounds with a hit; in the whole collection about 2% have one here.

C[C@@H]1CN([C@@H](C)CO)C(=O)c2cc(NS(=O)(=O)c3ccccc3)ccc2O[C@@H](C)CCCCO[C@H]1CN(C)C(=O)c1ccncc1	none (no result: STK33 kin inh)
COc1ccc(CCN=C2CCc3ccccc3N2)cc1OC	none (no result: STK33 kin inh)
COc1ccc(OCC(=O)Nc2cc(OC)ccc2OC)cc1	none
CC(C)S(=O)(=O)c1csc(NC(=O)Nc2cc(C(F)(F)F)cc(C(F)(F)F)c2)c1Cl	none (no result: ID4 SMM, mut p53 react)
OCC1OC(n2cnc3c(NC4CCCC4)ncnc32)C(O)C1O (stereo not drawn)	none (no result: STK33 kin inh)
CC1=CC(=O)OC(c2ccccc2)C1 (stereo not drawn)	none (no result: ID4 SMM, mut p53 react)
Cc1ccc(NC(=O)c2ccc3c(=O)n(Cc4ccco4)c(=S)[nH]c3c2)cc1Cl	none (no result: ID4 SMM, mut p53 react)
Cc1ccc(S(=O)(=O)N2CCN(Cc3ccc(OCCO)cc3)CC2)cc1	none (no result: mut p53 react)
Cc1nnc(SCC(=O)Nc2cccc(Cl)c2Cl)s1	none
O=C(O)CCC(=O)Nc1ccc(Br)c2cccnc12	none
O=C(O)c1cc(NC(=O)C2CC=CCC2C(=O)O)ccc1Cl (stereo not drawn)	ID4 SMM active
CC(=O)NCCCN(CCCCN(CCCNC(=O)/C=C/c1ccc(O)cc1)C(C)=O)C(=O)/C=C/c1ccc(O)cc1	STK33 kin inh 40.5
O=C(COc1ccc(Br)cc1Cl)Nc1ccccc1CO	mut p53 react 75.5
CC1=CC(=O)C2C(C)(C)CC(O)CC2(C)C1(O)CO (stereo not drawn)	none
Cc1sc(NC(=O)c2cnccn2)c(C(N)=O)c1-c1ccccc1	mut p53 react 98.8
COc1ccc(-c2nc3ccccc3s2)cc1NC(=O)COc1cccc(C)c1	mut p53 react 66.1
Cc1ccc(C)c(NC(=O)CN(c2cccc(F)c2)S(C)(=O)=O)c1	mut p53 react 64.3
COc1cccc(CNc2nc3nc(C)c(Cc4ccccc4)c(=O)n3[nH]2)c1	ID4 SMM active
COc1ccc(OCC(=O)Nc2sc3c(c2C#N)CCC3)cc1	mut p53 react 94
Cc1cccc(-c2nc3cc(NC(=O)COc4ccccc4)ccc3o2)c1	none
O=C(COc1ccc(Br)cc1)Nc1cccc(-c2nc3ncccc3o2)c1	mut p53 react 72.6
CNC[C@@H]1Oc2ccc(NC(=O)CCN3CCOCC3)cc2CC(=O)N([C@H](C)CO)C[C@H]1C	none
Cc1noc(C)c1NC(=O)N(C)C[C@H]1Oc2ccc(NC(=O)Nc3ccc(F)cc3)cc2CC(=O)N([C@@H](C)CO)C[C@@H]1C	none (no result: ID4 SMM, mut p53 react)
C[C@@H]1CCCCO[C@H](CN(C)C(=O)c2ccncc2)[C@@H](C)CN([C@H](C)CO)C(=O)c2cc(NS(=O)(=O)c3ccccc3)ccc2O1	none
COC(=O)c1c(NC(=O)CN2C(=O)c3ccccc3S2(=O)=O)sc2c1CCCC2	none
CCn1c(SCC(=O)Nc2c(F)cc(F)cc2Br)nnc1-c1ccccc1F	none
COc1ccc(NC(=O)c2cc(S(=O)(=O)Nc3ccc(OC)cc3)c(Cl)cc2Cl)cc1	none
COc1ccccc1-c1cc(=O)c2c(OC)cccc2o1	none (no result: ID4 SMM, mut p53 react)
C[C@H]1CCCCO[C@@H](CN(C)Cc2ccc(C(=O)O)cc2)[C@@H](C)CN([C@@H](C)CO)C(=O)c2cc(NS(=O)(=O)c3ccccc3)ccc2O1	ID4 SMM active (no result: STK33 kin inh)
O=C(CSc1ccccn1)Nc1cccc(F)c1	none
CCC(C)c1ccccc1OCC(=O)Nc1ccccc1C#N (stereo not drawn)	none
COc1ccccc1NC(=O)CSc1nc(C)cc(C(F)(F)F)n1	none
CCN1CCN(c2oc(COc3ccccc3C)nc2C#N)CC1	none (no result: STK33 kin inh)
Cc1c(Br)ccc(NC(=O)CSc2nnnn2-c2ccccc2)c1C	none
CCc1ccccc1OCC(=O)Nc1cc(OC)ccc1OC	mut p53 react 93
Cc1cc(OCC(=O)Nc2ccc(O)cc2C(=O)O)cc(C)c1Cl	none
Cn1c(SCC(=O)Nc2c(F)cc(F)cc2Br)nnc1-c1ccco1	ID4 SMM active
COc1cccc(-c2nnc(SCC(=O)Nc3cccc([N+](=O)[O-])c3)n2C)c1	none
COc1ccc(NC(=O)CSc2nnc3sc4ccccc4n23)cc1	none
COc1ccc(OCC(=O)Nc2cccc(-c3cnc4ccccc4n3)c2)cc1	mut p53 react 91.6
CN1CCN(C(CC(=O)Nc2cccc([N+](=O)[O-])c2)C(=O)O)CC1 (stereo not drawn)	none
Cc1c(Br)ccc(NC(=O)CSc2nnc(-c3ccc(Cl)cc3)n2C)c1C	mut p53 react 106.7
Cc1noc(C)c1NC(=O)N(C)C[C@@H]1OCCCC[C@H](C)Oc2ccc(NS(=O)(=O)c3cccs3)cc2C(=O)N([C@@H](C)CO)C[C@@H]1C	ID4 SMM active (no result: STK33 kin inh)
C[C@@H]1O[C@@H](O[C@H]2[C@H](O)[C@@H](O)[C@H](OC[C@H]3O[C@@H](OC(=O)[C@]45CCC(C)(C)CC4C4=CCC6[C@@]7(C)CC[C@H](O)C(C)(C)C7CC[C@@]6(C)[C@]4(C)CC5)[C@H](O)[C@@H](O)[C@@H]3O)O[C@@H]2CO)[C@H](O)[C@H](O)[C@H]1O (stereo partly drawn)	none (no result: ID4 SMM, mut p53 react)
COc1ccc(OC)c(NC(=O)COc2ccc(C(C)(C)C)cc2)c1	mut p53 react 64
CNC[C@H]1Oc2ccc(NC(=O)Cc3ccccc3)cc2CC(=O)N([C@H](C)CO)C[C@@H]1C	ID4 SMM active (no result: STK33 kin inh)
COc1ccccc1-c1nnc(SCC(=O)c2ccc([N+](=O)[O-])cc2)o1	none
C=C1C(=O)O[C@H]2[C@H]1[C@@H](OC(=O)/C(C)=C\C)C(OC(C)=O)/C(C(=O)OC)=C\CC[C@@]1(C)O[C@H]21 (stereo partly drawn)	none (no result: ID4 SMM, mut p53 react)
CC(=O)c1cccc(NC(=O)CSc2nc(-c3ccccc3)c(-c3ccccc3)o2)c1	none
CCCCc1ccc(-c2csc(NC(=O)c3ccccc3[N+](=O)[O-])c2C(N)=O)cc1	none
CCc1ccc(OCC(=O)Nc2cccc3ncccc23)cc1	none
C[C@@H]1C[C@H]2OCC3=CCC[C@H]([C@]1(CC(O)c1ccoc1)C(=O)O)[C@]32CO (stereo partly drawn)	none (no result: ID4 SMM, mut p53 react)
C[C@@H]1CN([C@H](C)CO)C(=O)c2cccc(NC(=O)c3nc4ccccc4s3)c2O[C@H]1CN(C)C(=O)Nc1cccc2ccccc12	ID4 SMM active (no result: STK33 kin inh)
O=C(COc1ccccc1[N+](=O)[O-])Nc1ccc(Br)cc1C(=O)O	none
Cc1ccc(NC(=O)CSC2CC(=O)N(c3ccccc3)C2=O)cc1C (stereo not drawn)	none
COC(=O)c1ccc(C)c(NC(=O)CN(c2ccc(F)cc2)S(C)(=O)=O)c1	none
C[C@H]1CN([C@@H](C)CO)C(=O)CCCn2nncc2CO[C@@H]1CN(C)C(=O)Nc1ccccc1F	none
O=C(O)CC1CCC(CC(O)/C=C\C/C=C\CCCCCO)O1 (stereo not drawn)	none (no result: ID4 SMM, mut p53 react)
CNC[C@@H]1Oc2ccc(NC(=O)Nc3cccc4ccccc34)cc2CC(=O)N([C@@H](C)CO)C[C@H]1C	ID4 SMM active (no result: STK33 kin inh)
COc1ccc(-c2cnc3c(c2)C(=O)N([C@H](C)CO)C[C@H](C)[C@H](CN(C)Cc2ccccn2)O3)cc1	none (no result: STK33 kin inh, mut p53 react)
c1ccc2[nH]c(CCn3c4c(c5ccccc53)CCCC4)nc2c1	none
COc1ccc(Cl)cc1NC(=O)COc1ccccc1OC	mut p53 react 99.4
C[C@H]1CN([C@@H](C)CO)C(=O)CCCn2nncc2CO[C@H]1CN(C)CC1CCCCC1	none (no result: mut p53 react)
O=C(O)[C@H]1O[C@@H](Oc2c(-c3ccc(O)cc3)oc3cc(O)cc(O)c3c2=O)[C@H](O)[C@@H](O)[C@@H]1O	none (no result: STK33 kin inh, ID4 SMM)
O=C(NC1=NCCS1)c1cc2ccccc2o1	none (no result: ID4 SMM, mut p53 react)
CC(C)(C)c1ccc(OCCn2c(CO)nc3ccccc32)cc1	none
COc1cc(C(c2ccc(C)o2)c2ccc(C)o2)c(O)c([N+](=O)[O-])c1	none
Cc1cc(C)c(-n2c(O)c(C=Nc3cccc(O)c3)c(=O)[nH]c2=O)c(C)c1	none (no result: STK33 kin inh)
O=S(=O)(c1ccc(Cl)cc1)N1CCN(CC(O)COc2ccc3ccccc3c2)CC1 (stereo not drawn)	none
COc1ccc(OC)c2c(=S)c3ccccc3[nH]c12	none (no result: STK33 kin inh)
COC(=O)CN(c1ccc(C)c(Cl)c1)S(=O)(=O)c1ccccc1	none
Cc1noc(C)c1NC(=O)N(C)C[C@H]1Oc2ccc(NC(=O)Nc3ccc(F)cc3)cc2CC(=O)N([C@H](C)CO)C[C@H]1C	ID4 SMM active
CSc1ccccc1NC(=O)CN(C)S(=O)(=O)c1ccc(Br)cc1	none
Nc1[nH]nc2nc3ccccc3nc12	mut p53 react 63.6 (no result: STK33 kin inh, ID4 SMM)
COC(=O)C[C@H]1C(C)(C)C(=O)[C@@H]2C[C@@]3(O)C4=CC(=O)O[C@@H](c5ccoc5)[C@]4(C)CCC3[C@@]1(C)C2=O (stereo partly drawn)	none (no result: ID4 SMM, mut p53 react)
CNC[C@@H]1OCCCC[C@@H](C)Oc2ccc(NS(=O)(=O)c3cn(C)cn3)cc2C(=O)N([C@@H](C)CO)C[C@@H]1C	none (no result: STK33 kin inh)
Cc1cccc(CSc2nc3c(c(=O)[nH]2)C(C(C)C)C2=C(CC(C)(C)CC2=O)N3)c1 (stereo not drawn)	none (no result: STK33 kin inh)
